Assay results as given in PubChem BioAssay AID1053124 (Broad Institute, 2014).
Results with a measured potency or affinity are listed apart. Active and inactive are the calls of the source.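 Rule for the calls: active = cell killing whose fitted half-effect concentration is at most twice the top valid dose tested; inconclusive = flat curve with 30 to 70% killing, or a poor fit; inactive = effect in the rising direction, plus the rest.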

Assay: viability loss in A549 lung cells – cell-based, ATP luminescence, cherry-pick, set 2, cytotoxicity control, dose response (AID 1053124)
Settings: ATP luminescence (CellTiter-Glo), 72 h; series mostly up to 26 µM

Structure (SMILES)	outcome
CC(C)CCN(CCC(C)C)CC(O)Cn1c2ccccc2c(=O)c2ccccc21 (stereo not drawn)	inactive
Cn1nc(-c2ccc(Cl)cc2)c2cc(C(=O)N3CCN(c4ccccc4)CC3)sc21	inactive
COCCN1C=C(C(=O)OC)C(c2ccc(Cl)cc2)C(C(=O)OC)=C1	inactive
NC(=O)c1cc([N+](=O)[O-])ccc1NCc1cccnc1	inactive
Cc1cccn2c(=O)c3cc(C(=O)NCc4ccc(F)cc4)c(=N)n(CCCN4CCOCC4)c3nc12	inactive
CCOC(=O)c1oc2c(CN3CCN(CCO)CC3)c(O)c(CC)cc2c(=O)c1-c1nc2ccccc2s1	inactive
COc1c(Cl)cc(-c2noc(C)c2C(=O)NCc2ccc3c(c2)OCO3)cc1Cl	inactive
O=C(CCc1c[nH]c2ccccc12)OCC(=O)c1ccccc1	inactive
Cc1c2c(n3c(nc4ccccc43)c1C#N)N(CCN1CCOCC1)CC2	inactive
O=c1c2ccccc2n(CC(O)CN2CCCCC2)c2ccccc12 (stereo not drawn)	inactive
CCn1c2ccccc2c(=O)c2ccccc21	inactive
O=C(C1=NN(c2ccccc2)C2C(=O)N(c3ccccc3)C(=O)C12)c1ccccc1 (stereo not drawn)	inactive
O=[N+]([O-])c1cccc(-c2n[nH]c(=S)n2-c2ccc(Br)cc2)c1	inactive
CCCCN1C=C(C(=O)OC)C(c2ccccc2Cl)C(C(=O)OC)=C1	inactive
CCc1cccc(C)c1NC(=S)NCc1ccc2c(c1)cc(C)n2C	inactive
COc1ccccc1C(=O)c1cc2ccc(O)cc2oc1=O	inactive
CCc1nnc(NC(=O)c2ccc(-c3ccccc3F)o2)s1	inactive
CCOC(=O)c1cc2c(=O)n3ccccc3nc2n(CCCOC)c1=NC(=O)c1ccncc1	inactive
CNC(=O)c1ccc(NC(=O)c2cccc(C(F)(F)F)c2)cc1	inactive
Cn1c2ccccc2c(=O)c2ccc(F)cc21	inactive
CCOc1ccc(S(=O)(=O)Nc2ccc(C(=O)N(CC)CC(=O)NCc3cccs3)cc2)cc1	inactive
Cc1cc(-c2nc3cccnc3s2)ccc1NS(=O)(=O)c1cccs1	inactive
CCC(C)NC(=S)N1CCN(Cc2ccc3c(c2)OCO3)CC1 (stereo not drawn)	inactive
CC(C)N1CCc2c(sc(NC(=O)Cc3ccccc3)c2C#N)C1	inactive

Structure (SMILES)	outcome
CCOC(=O)c1cc2c(=O)n3cccc(C)c3nc2n(CC(C)C)c1=NC(=O)c1ccco1	inactive
CN1c2ccc(Cl)cc2C(=O)NC1C1CC=CCC1 (stereo not drawn)	inactive
CCC(=O)N1C(C(=O)NCc2ccc(OC)cc2)CSC1c1ccc(OC)cc1 (stereo not drawn)	inactive
COCCNC(=O)c1cc2c(=O)n3cccc(C)c3nc2n(Cc2ccncc2)c1=N	inactive
CCCCn1nc(NC(=O)c2cccs2)c2cc3cc(OC)ccc3nc21	inactive
CC1CC(C)CN(CCCNC(=O)CCC(=O)N2CC(C)Oc3ccccc32)C1 (stereo not drawn)	inactive
CCOc1ccc2nc(NCCCNS(=O)(=O)c3ccc(F)cc3)c(C#N)cc2c1	inactive
CC(=O)Oc1ccc2cc(-c3nc4ccccc4n3C)c(=O)oc2c1	inactive
CC1=C(C(=O)N2CCN(c3cc(C)ccc3C)CC2)C2(CCCCC2)OC1=O	inactive
Cc1ccc(NC(=O)Nc2ccnc(-c3cccnc3)n2)cc1	inactive
O=c1oc2c(CN3CCCCC3)c(O)ccc2cc1-c1nc2ccccc2[nH]1	inactive
Cc1cc(-n2c(=O)c(C#N)cc3c(=O)n4cccc(C)c4nc32)no1	inactive
CC(C)CCn1c(CN2CC(C)OC(C)C2)nc2c1c(=O)n(C)c(=O)n2C (stereo not drawn)	inactive
Nc1ccc2nc(-c3ccccc3)cnc2c1	inactive
N#Cc1c(NCCCO)nc(NCc2ccccc2)c2c1CCN(Cc1ccccc1)C2	inactive
CCOC(=O)C(NC(=O)c1ccccc1)(OCC1(CC)COC1)C(F)(F)F (stereo not drawn)	inactive
CC(=O)OC[C@@H]1CN(Cc2ccccc2)C[C@H](n2cnc3c(N(C)C(C)C)ncnc32)O1	inactive
N=c1oc2cc(O)ccc2cc1C(=O)Nc1nc2ccccc2s1	inactive
Cc1ccc(OCC(=O)NNc2c3ccccc3nc3ccccc23)cc1	inactive
CCC(C)n1c(=N)c(C#N)cc2c(=O)n3cccc(C)c3nc21 (stereo not drawn)	inactive
Cc1cccn2c(=O)c3cc(C(N)=S)c(=N)n(CCCN4CCOCC4)c3nc12	inactive
O=C(Cn1ccc([N+](=O)[O-])n1)N1CCCCCC1	inactive
O=C(Nc1ccc(-c2ccco2)cc1)C1CCCN(Cc2ccco2)C1 (stereo not drawn)	inactive
Cc1c(O)ccc2cc(S(=O)(=O)c3ccccc3)c(=O)oc12	inactive
